Hit rate of the full screen: of about 360,000 compounds, about 1,700 (0.47%) were called active. The list comes from a sample in which actives are over-represented; it also holds similar structures and randomly drawn compounds. A number with no mark means an inactive call. No stated cut-off is given here; in the data, active means activation above about 15%; inactive means the rest.

These results are taken from PubChem BioAssay AID602248 (The Scripps Research Institute Molecular Screening Center, 2012).

This experiment can be described thus: counter-screen for M1 agonists: effect in parental CHO-K1 cells (AID 602248).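 Further: untransfected CHO-K1 host cells lacking M1 receptor as counterscreen.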 The following applies: Fluo-8 calcium fluorescence, at 3 µM, active compounds read high, scaled to maximal ATP response, vehicle zero.
For `CN(C)c1ccc(/C=C2\NC(=S)N(Cc3ccccc3)C2=O)cc1`, the activation was 27.4% (active).
Under `C=CCn1c(SCC(N)=O)nnc1-c1cc2c(s1)CCC(CC)C2` (stereo unspecified) stands 0.17%; under `O=C(NCCCN1CCCC1=O)c1cccc(S(=O)(=O)NCc2ccccc2)c1`, 0.5%.
Under `O=C(Nc1cc(Cl)ccc1N1CCOCC1)c1ccc(N2CCCC2=O)cc1` stands 1.09%; under `CC(=O)c1c(C)[nH]c(C(=O)COC(=O)c2cccc(S(=O)(=O)N(C)c3ccccc3)c2)c1C`, 17.5% (active).
Under `Cc1cc(C(=O)NNC(=S)Nc2ccccc2C)cs1` stands 7.73%.
Consider `CCC(C(=O)Nc1ccc(C(C)C)cc1)c1ccccc1` (stereo unspecified), for which the activation was 21.5% (active).
Under `NC(=O)C1=C[C@H](c2csc3ccccc23)C[C@H](OCc2ccc(CO)cc2)O1` stands 15.6% (active).
As to `CC(C)N(Cc1ccccc1)C(=S)Nc1ccc(OC(F)F)cc1`, the activation is 3.54%.
Under `COc1cccc(CNc2nc(NCc3cccs3)nc3ccsc23)c1` stands 24.7% (active); under `COc1cccc(-c2ccc(C#N)c(SCC(=O)NCCc3ccc(Cl)cc3)n2)c1`, -0.1%.
On to `COC(=O)c1cc(C(=O)OCC(=O)Nc2cc(C)on2)cc([N+](=O)[O-])c1`, for which the activation is 0.23%.
For the compound `COc1ccc(CSc2nnnn2-c2ccc(O)cc2)cc1F`, the activation is 7.29%.
Under `Cc1c(Cl)c([N+](=O)[O-])nn1Cc1ccc(C(=O)N/N=C\c2cc(Cl)ccc2O)o1` stands 19.9% (active); under `O=S1(=O)CC(N2CCN(CCO)CC2)CN1C1CCCC1` (stereo unspecified), 0.24%.
Under `CC(=O)NC(=S)Nc1ccc(NC(=S)NC(=O)c2ccc([N+](=O)[O-])cc2)cc1` stands 24.5% (active); under `O=C(O)c1cc2c(cc1NC(=O)c1c(F)cccc1Cl)OCCCO2`, 0.67%; under `COc1ccc(OCC(O)CNC(=O)Nc2ccc(Cl)cc2)cc1` (stereo unspecified), 1.9%.
The value for `CCN1CCC(=NNC(=O)c2ccc(C)c([N+](=O)[O-])c2)CC1` was 0.82%.
As for `O=C(OCCN=C1NS(=O)(=O)c2ccccc21)c1cccc([N+](=O)[O-])c1`, the activation is 1.57%.
Under `COc1ccc(C(C)NC(=O)C23CC4CC(CC(C4)C2)C3)cc1` (stereo unspecified) stands -0.13%; under `O=C(COc1ccc(F)cc1Br)NCC1COc2ccccc2O1` (stereo unspecified), 0.07%; under `COc1cccc(CNCCc2c[nH]c3ccccc23)c1OCc1ccccc1F`, 23.3% (active).
Consider `O=C(NCc1cccs1)C(=O)NCC1OCCCN1S(=O)(=O)c1ccc(F)cc1` (stereo unspecified), for which the activation is -0.04%.
Under `COc1ccc(NC(=O)CSc2ccc(-c3ccco3)nn2)c(OC)c1` stands 0.21%.
Turning to `CN(NC(=O)C1CC(=O)N(c2ccccc2)C1)C1=NS(=O)(=O)c2ccccc21` (stereo unspecified), the activation is -0.27%.
The value for `CCc1cc2c(N3CCN(c4nnc(CC)s4)CC3)ncnc2s1` was 3.43%; that for `COc1cc(OC)c(C(=S)N2CCCC2)cc1OC` was -0.12%.
The value for `CC(=O)c1ccc(NC(=O)CSC(=S)N2CCCC2)cc1` was 1.41%.
Take `CCC(=O)c1cc(F)ccc1OCC(=O)Nc1ccc2c(c1)OCCO2`: the activation was 0.59%.
The value for `O=C(OCc1ccccc1)N1CCC2CC1c1ccc(-c3ccc4c(c3)OCO4)cc12` (stereo unspecified) was 1.17%; that for `CCSC1=NCCN1S(=O)(=O)c1ccc(F)cc1` was 0.73%.
The value for `COc1ccc(Cl)cc1S(=O)(=O)N1CCC(O)(c2ccc(Cl)cc2)CC1` was 0.66%; that for `Cc1scc(C(=O)NNC(=S)NCc2ccccc2)c1C` was 1.16%.
For `CCCc1c(C(=O)N/N=C(\C)CCc2ccc(OC)cc2)nnn1-c1nonc1N`, the activation was 0.32%.
The value for `O=S1(=O)CCOC[C@H](CC2CCCCC2)N1Cc1ccc(F)cc1` was -0.24%; that for `OCCN1CCN(c2ncnc3c2ncn3[C@H]2CN(Cc3ccco3)C[C@@H](CO)O2)CC1` was 0.92%.
Under `COc1cc(NC(=O)c2ccc(CNc3c(N4CCCC4)c(=O)c3=O)cc2)cc(OC)c1OC` stands 0.42%.
The value for `CC(C)C(=O)NCC(c1cccs1)S(=O)(=O)c1ccc(F)cc1` (stereo unspecified) was 2.59%; that for `COC(=O)c1ccc(CSc2ccc3nnc(-c4ccccc4)n3n2)o1` was 2.77%; that for `NC(=O)c1ccc(NC(=O)COC(=O)c2c3c(nc4ccccc24)/C(=C\c2ccc4c(c2)OCO4)CCC3)cc1` was 28.9% (active).
With `Cc1nc2cc(C(F)(F)F)ccc2n1CCNc1nc(-c2cc(Cl)c(N)c(Cl)c2)cs1`, the activation was -0.4%.
The value for `CC(C)(O)C#Cc1ccc(CNC[C@H]2O[C@@H](n3cnc4c(=O)[nH]c(N)nc43)[C@H](O)[C@@H]2O)s1` was 0.21%.
Under `CC(=O)Nc1ccc(NC(=S)NC(=O)c2ccc([N+](=O)[O-])c(C)c2)cc1` stands 1.35%; under `COc1cccc2c1C(=O)c1c(O)c3c(c(O)c1C2=O)CC(O)(C(C)=NNC(=O)c1ccc(Cl)c(Cl)c1)CC3OC1CC(N)C(O)C(C)O1` (stereo unspecified), 7.82%; under `CCn1c(SCC(=O)Nc2ccccc2F)nc2c(c1=O)SC(C)C2` (stereo unspecified), 3.19%.
`CCN(CC)CCCC(C)n1c2nc(=O)[nH]c(=O)c-2nc2cc(Cl)ccc21` (stereo unspecified): the activation was 150% (active).
The value for `Cc1ccc(/C=C(\C#N)C(=O)Nc2cccc3ncccc23)o1` was 2.57%; that for `Cc1ccc(S(=O)(=O)n2cccc2CO)cc1` was -0.4%; that for `Cc1ccc(C)c(S(=O)(=O)N2CCN(CC(=O)Nc3ccc([N+](=O)[O-])cc3)CC2)c1` was 6.2%.
The value for `CC(=O)Oc1ccc(Cn2c(C)c(C(=O)NCc3ccc(C#N)cc3)sc2=O)cc1` was 31.7% (active); that for `Cc1nn(CCOc2ccccc2)c(=O)n1-c1ccccc1F` was 0.58%; that for `COc1ccc(NC(=O)c2sc(N3CCOCC3)nc2-c2ccccc2)c(OC)c1` was 1.26%.
The value for `O=C(CN1C(=O)CSC1=O)N1CCCC(Nc2ccc(F)cc2)C1` (stereo unspecified) was 1.24%.
In the case of `O=C(CC(=O)N/N=C\c1cccc(Cl)c1Cl)NCc1ccccc1`, the activation was 6.61%.
Under `CCn1c(CNC(=O)c2cc(OC)c(OC)c(OC)c2)cc2cc(C)ccc21` stands 20.6% (active); under `C=C(C)CSc1nnc(-c2ccc(C)cc2)n1N`, 0.17%; under `O=C(CN(CC1CCCO1)C(=O)CNS(=O)(=O)c1ccc(F)cc1)NCc1ccco1` (stereo unspecified), 1.1%.
As for `COCCN1C(=O)C(=O)/C(=C(/O)c2ccc(S(=O)(=O)N3CCOCC3)cc2)C1c1ccc(OC)c(OC)c1` (stereo unspecified), the activation was 1.09%.
Under `O=C(NC1CC1)C1=C[C@H](c2c[nH]c3ccccc23)C[C@H](OCc2ccc(CO)cc2)O1` stands -0.26%; under `Cc1ccc(-c2nn(-c3ccccc3)cc2C(=O)NCCCN2CCCC2=O)cc1`, 0.65%; under `CCN(CC)c1ccc2oc(=O)c(C)nc2c1`, 28.8% (active).
Turning to `CC(NC(=S)Nc1ccc(S(N)(=O)=O)cc1)c1ccc2c(c1)OCO2` (stereo unspecified), the activation is 0.36%.
Under `Cc1ccc(CN(Cc2cccnc2)C(=S)Nc2cccc(Cl)c2C)cc1` stands 0.06%.
The value for `O=C(CC(NC(=O)c1ccccc1)c1ccccc1)Nc1ccc(F)c(F)c1` (stereo unspecified) was 8.06%; that for `Cc1ccc(C(=O)N2CCC(n3nccc3NC(=O)Nc3cccc(F)c3)CC2)cn1` was 1.73%.
Under `CCCCc1ccc(S(N)(=O)=O)cc1` stands 1.03%; under `CCOC(=O)C1CCN(Cc2nnc(-c3cccc(Br)c3)o2)CC1`, 16.3% (active).
With `COc1ccc(S(=O)(=O)NNC(=O)Nc2ccc(C)cc2)c(OC)c1`, the activation is 0.08%.
The value for `COc1ccc2c(CN3CCN(S(=O)(=O)c4cccs4)CC3)cc(=O)oc2c1` was 16.1% (active).
Under `COc1ccc(CCNC(=O)CSc2nnc3ccc(-c4ccncc4)nn23)cc1` stands 0.28%; under `Cc1c(C(=O)NCc2ccc(C#N)cc2)sc(=O)n1Cc1ccc(C(=O)N(C)C)cc1`, -0.19%; under `Nc1nc(CSc2nnnn2-c2ccccc2)nc(Nc2ccccc2)n1`, 1.93%.
In the case of `CC(=O)N1CCN(c2ccc(NCc3ccc(C(C)C)cc3)cc2)CC1`, the activation was -0.13%.
Under `CC(=O)Oc1ccc(-c2cccc(C(=O)N3CCCCC3)c2)cc1` stands 2.44%.
For the compound `Cc1onc(-c2ccccc2)c1C(=O)N1CCN(S(=O)(=O)c2ccccc2C(F)(F)F)CC1`, the activation was 0.62%.
Consider `COc1ccc(N(CCC#N)S(=O)(=O)c2ccc(Cl)cc2)cc1`, for which the activation is 1.81%.
The value for `O=C(CCc1ccccc1)Nc1nn[nH]n1` was 1.57%; that for `CC1CCCCC12NC(=O)N(CC(=O)OCc1c(F)cccc1Cl)C2=O` (stereo unspecified) was 21.8% (active); that for `O=C(NNC(=O)c1csc(-c2cccnc2)n1)Nc1ccc(Cl)cc1` was 0.53%.
Under `Cc1ccc(Cn2c(C)c(C(=O)NCc3ccccc3C(F)(F)F)sc2=O)cc1` stands 0.82%; under `Cc1c(Cl)cccc1NC(=S)N(Cc1ccccc1)Cc1cccnc1`, 0.16%.
The value for `NC(=O)c1ccsc1NC(=O)COC(=O)COc1ccc(C=O)cc1` was 16.2% (active); that for `CC12CN3CC(C)(CN(C1)C3c1ccc(Cl)cc1Cl)C2=O` (stereo unspecified) was -0.45%; that for `COc1ccc(S(=O)(=O)N2CCOCC2)c(C)c1C` was 0.55%.
With `CCN1C(=O)C(=O)N(CC(=O)Nc2cc(C)ccc2C)C1=O`, the activation is 0.48%.
With `O=C(/C=C/c1ccc(F)cc1)NC(=S)NNC(=O)c1cccnc1`, the activation was 1.3%.
The value for `COc1ccc(C(=O)OCC(=O)c2ccc(C)c(S(=O)(=O)N3CCOCC3)c2)cc1OC` was 15.7% (active); that for `Cc1oc2nc(SCC(=O)Nc3ccc(S(N)(=O)=O)cc3)nc(NC(=O)c3ccccc3)c2c1C` was 0.44%.
Under `Cc1cccc(C(=O)OCC(=O)Nc2sccc2C(N)=O)c1C` stands -0.07%.
The value for `O=C(NCc1cn2ccsc2n1)Nc1cccc(Cl)c1` was 0.23%.
